Experimental data from PubChem BioAssay (NCI).
Compounds without any hit were thinned out: in the full panel of roughly 79,000, 15% have a hit. Activity calls are given as the source filed them. Rule as the data show it: active = growth inhibition above about 70%; inactive = the rest. Where a SMILES comes first, the peptide text is derived from it. The star is where a group is joined. Cbz = O=C(OCc1ccccc1)*

Experiment: NCI Yeast Anticancer Drug Screen. Data for the rad50 strain (AID 155);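 also: 0% = growth of vehicle-only cultures of the same strain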
Conditions: S. cerevisiae rad50 strain growth inhibition; at 50.0 µM; active compounds read high
Procedure, shortened: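 Vehicle-treated cultures provide the reference for the growth inhibition reported for compound-exposed, repair-deficient yeast.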

Compound | growth inhibition
C/C(=N\NC(=S)N1CCCC1)c1ccc[nH]1 | -6.55% (inactive)
CC(CC(C)(C)C)C(=O)NC(N)=O (stereo not drawn) | 29.3% (inactive)
CN(C)CCC(C(N)=O)c1ccccc1 (stereo not drawn) | 36.1% (inactive)
CC1(O)C2C3C(I)C4C5C3C1C5C42 (stereo not drawn) | 22.6% (inactive)
CCOC(=O)c1cnc2nc[nH]n2c1=O | -52.8% (inactive)
NC(=O)C(Cc1ccc(O)cc1)NC(=O)c1ccccc1 (stereo not drawn) | -8.8% (inactive)
N/C(CC/C(N)=N\O)=N\O | -1.95% (inactive)
CS(=O)(=O)N1COC(=O)[C@@H]1c1ccccc1 | 1.25% (inactive)
CCCCCCC(O)C/C=C/CCCCCC/C(C(=O)OC)=C(/O)C(=O)OCC (stereo not drawn) | 3.3% (inactive)
[N-]=[N+]=Nc1ccc(NCCCCCC(=O)ON2C(=O)CCC2=O)c([N+](=O)[O-])c1 | 72% (active)
Cc1nc(N(C)C)oc(=O)c1Cc1ccccc1 | -0.9% (inactive)
CCOC(=O)CCC(NC(=O)OCc1ccccc1)C(=O)NC(CCC(=O)OCC)C(=O)OCC (stereo not drawn) (Cbz-Glu(OEt)-Glu(OEt)-OEt; configuration not given here) | 17.9% (inactive)
CCCCCC(Cl)(CC)CCCCC | -23.4% (inactive)
CN1CC(=O)N(CO)/C1=N\CO | -7.15% (inactive)
CCOC(=O)C(=CNc1ccc(N(CC)CC)cc1)C(=O)OCC | -12.7% (inactive)
CCCCCCCCCCCCN1CCCN(CCCCCCCCCCCC)CC1 | 56.7% (inactive)
ClC/C(=N\N1CCCCCC1)c1ccccc1 | -7.8% (inactive)
COc1cccc2c(SCC(=O)Nc3ccccc3-c3ccccc3NC(=O)CSc3c4ccccc4nc4c(OC)cccc34)c3ccccc3nc12 | -2.4% (inactive)
